Test results as given in PubChem BioAssay (Tox21).
Where “and” joins values, the source holds several entries; their conditions need not be identical. Equal entries are not always repeated. A number with no mark means an inactive call. Where a call stands in place of a potency, no number is given. Calls of active or inactive are those of the source. Unless noted, calls follow the shape of the dose curve; as a rule, active = well fitted curve in the direction sought with a large enough effect in the repeat runs; inconclusive = weak or mixed curves; inactive = no such curve, though single readings can be large; an effect the other way counts as inactive or inconclusive.

Key:
[1] = qHTS assay to identify small molecule antagonists of the thyroid receptor (TR) signaling pathway - cell viability counter screen (AID 743064); also: nearly all actives have a fitted effect of over 50% in size; also: potency is read from the fitted curve at half-maximal effect
Method in brief: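 GH3.TRE-Luc cells, 4 h pre-plating; cpd + T3 1 nM final; 37 °C 23.5 h; CellTiter-Fluor 30 min; fluorescence read.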

[2] = qHTS assay to identify small molecule antagonists of the thyroid receptor (TR) signaling pathway (AID 743065); also: nearly all actives have a fitted effect of over 55% in size; also: potency is read from the fitted curve at half-maximal effect
Method in brief: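 GH3.TRE-Luc rat pituitary cells carrying two TR response elements driving luciferase were plated for 4 h, given compound plus 1 nM T3 (final), and incubated 23.5 h at 37 C. ONE-Glo luminescence measured reporter inhibition; CellTiter-Fluor fluorescence tracked cytotoxicity.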

[3] = test system: thyroid hormone receptor (rat, GH3 cells); test: qHTS assay to identify small molecule agonists of the thyroid receptor (TR) signaling pathway (AID 743066; calls by dose curve)
[4] = molecular target: Estrogen receptor (Homo sapiens) (UniProt P03372); test: qHTS assay to identify small molecule antagonists of the estrogen receptor alpha (ER-alpha) signaling pathway (AID 743069; active = well fitted curve in the direction sought with a large enough effect in the signal ratio in the repeat runs, not every such curve was filed as active; inconclusive = weak or mixed curves, or effect the other way; inactive = no such curve, though single readings can be large or run the other way; the % refers to the signal ratio; also: potency is read from the fitted curve at half-maximal effect)
Estrogen receptor (Homo sapiens), sequence (P03372 whole entry, looked up): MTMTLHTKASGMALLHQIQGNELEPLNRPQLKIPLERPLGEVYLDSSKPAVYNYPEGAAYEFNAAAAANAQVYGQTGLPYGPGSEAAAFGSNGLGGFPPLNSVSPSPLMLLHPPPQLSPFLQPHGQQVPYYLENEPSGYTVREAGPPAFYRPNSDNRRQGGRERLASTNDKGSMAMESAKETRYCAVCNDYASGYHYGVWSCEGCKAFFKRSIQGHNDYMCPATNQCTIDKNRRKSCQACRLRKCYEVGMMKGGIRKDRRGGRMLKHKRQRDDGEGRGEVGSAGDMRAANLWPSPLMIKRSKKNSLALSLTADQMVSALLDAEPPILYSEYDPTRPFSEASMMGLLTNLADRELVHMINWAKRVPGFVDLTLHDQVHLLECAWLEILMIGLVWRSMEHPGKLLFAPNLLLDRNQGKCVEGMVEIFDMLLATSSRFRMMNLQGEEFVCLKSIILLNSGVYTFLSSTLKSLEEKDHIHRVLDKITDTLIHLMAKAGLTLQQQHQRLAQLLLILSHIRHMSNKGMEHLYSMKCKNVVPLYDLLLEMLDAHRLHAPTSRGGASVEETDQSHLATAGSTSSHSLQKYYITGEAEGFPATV
Method in brief: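 Screening used a UAS-driven beta-lactamase reporter integrated into HEK293 cells expressing ER-alpha, stimulated with 17beta-estradiol alongside test compounds over 18 hr at 37C; signal came from LiveBLAzer B/G FRET fluorescence.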

[5] = qHTS assay to identify small molecule antagonists of the estrogen receptor alpha (ER-alpha) signaling pathway - cell viability counter screen (AID 743074; calls by dose curve; also: nearly all actives have a fitted effect of over 45% in size)
[6] = molecular target: Estrogen receptor (Homo sapiens) (UniProt P03372); test: qHTS assay to identify small molecule agonists of the estrogen receptor alpha (ER-alpha) signaling pathway (AID 743075; calls by dose curve)
[7] = molecular target: Estrogen receptor (Homo sapiens) (UniProt P03372); test: qHTS assay to identify small molecule agonists of the estrogen receptor alpha (ER-alpha) signaling pathway using the BG1 cell line (AID 743079); also: nearly all actives have a fitted effect of over 20% in size
[8] = qHTS assay to identify small molecule antagonists of the estrogen receptor alpha (ER-alpha) signaling pathway using the BG1 cell line (AID 743080; calls by dose curve;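 also: BG1 cells stimulated with 17beta-estradiol alongside compound; nearly all actives have a fitted effect of over 25% in size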; also: potency is read from the fitted curve at half-maximal effect)
Method in brief: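 BG1-Luc-4E2 cells (endogenous full-length ER-alpha, 4xERE luciferase) hormone-starved 5 days in charcoal-stripped FBS, plated 4,000/well for 24 h, then compound plus 17beta-estradiol for 21.5 h at 37 C; ONE-Glo luminescence read.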

[9] = qHTS assay to identify small molecule antagonists of the estrogen receptor alpha (ER-alpha) signaling pathway using the BG1 cell line - cell viability counter screen (AID 743081);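 also: compound given together with 17beta-estradiol as the ER stimulus; nearly all actives have a fitted effect of over 45% in size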; also: potency is read from the fitted curve at half-maximal effect
Aromatase (Homo sapiens) = Aromatase (Homo sapiens) (UniProt P11511); test: qHTS assay to identify aromatase inhibitors (AID 743083); also: nearly all actives have a fitted effect of over 55% in size; also: potency is read from the fitted curve at half-maximal effect
Aromatase (Homo sapiens), sequence (P11511 whole entry, looked up): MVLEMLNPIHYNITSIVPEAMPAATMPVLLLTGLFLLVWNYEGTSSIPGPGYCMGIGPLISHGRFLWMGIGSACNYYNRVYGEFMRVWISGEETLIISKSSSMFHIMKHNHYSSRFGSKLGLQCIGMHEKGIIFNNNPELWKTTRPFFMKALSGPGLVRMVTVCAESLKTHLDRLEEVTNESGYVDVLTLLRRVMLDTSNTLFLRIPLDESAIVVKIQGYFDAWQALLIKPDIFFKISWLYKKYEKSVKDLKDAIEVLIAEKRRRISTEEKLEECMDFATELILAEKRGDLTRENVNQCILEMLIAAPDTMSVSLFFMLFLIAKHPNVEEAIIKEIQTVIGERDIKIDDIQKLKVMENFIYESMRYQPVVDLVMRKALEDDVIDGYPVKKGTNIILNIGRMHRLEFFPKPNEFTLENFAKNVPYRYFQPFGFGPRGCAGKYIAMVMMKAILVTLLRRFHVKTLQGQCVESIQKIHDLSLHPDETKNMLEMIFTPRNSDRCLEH

| SMILES | Potency [1] | Potency [2] | Potency [3] | Potency [4] | Potency [5] | Potency [6] | Potency [7] | Potency [8] | Potency [9] | Potency (Aromatase (Homo sapiens)) |
| --- | --- | --- | --- | --- | --- | --- | --- | --- | --- | --- |
| CCCn1cnc2c1c(=O)n(CCCCC(C)=O)c(=O)n2C | inactive | inactive | inactive | inactive | inactive | inactive | inactive | inactive | inactive | inactive |
| O=C1[C@H]2CCCC[C@H]2C(=O)N1CCCCN1CCN(c2nsc3ccccc23)CC1 | 21.1 µM (active) | 29.8 µM (active) | inactive | inactive | inactive | inactive | inactive | – | 29.8 µM (active) | 29.8 µM (active) |
| CCN(CC)CCNC(=O)c1cc(Br)c(N)cc1OC | inactive | inactive | inactive | inactive | inactive | inactive | inactive | inactive | inactive | inactive |
| CN1CCN(C(c2ccccc2)c2ccccc2)CC1 | inactive | inactive | inactive | inactive | inactive | inactive | inactive | inactive | inactive | inactive |
| CCCCCCCN | inactive | inactive | inactive | inactive | inactive | inactive | inactive | – | inactive | inactive |
| Cn1c(=O)cc(Oc2ccc(F)cc2F)c2cnc(NCC(C)(C)O)nc21 | inactive | inactive | inactive | inactive | inactive | inactive | – | 19.3 µM (active) | inactive | inactive |
| C=C1[C@H]2CC[C@@H]3[C@H]2C(C)(C)CCC[C@]13C | inactive | inactive | inactive | inactive | inactive | inactive | inactive | – | inactive | inactive |
| CC(=O)OC[C@H]1O[C@@H](n2ncc(=O)[nH]c2=O)[C@H](OC(C)=O)[C@@H]1OC(C)=O | inactive | inactive | inactive | 2.68 µM [inconclusive] (active) | inactive | inactive | inactive | – | inactive | inactive |
| CC(CC=O)c1ccccc1 (stereo unspecified) | inactive | inactive | inactive | inactive | inactive | inactive | inactive | inactive | inactive | inactive |
| C[N+](C)(C)CCOC(=O)CCC(=O)OCC[N+](C)(C)C | inactive | inactive | inactive | inactive | inactive | inactive | inactive | inactive | inactive | inactive |
| CN(C)CCN(Cc1ccccc1)c1ccccn1 | inactive | inactive | inactive | inactive | inactive | inactive | inactive | – | inactive | inactive |
| c1ccc(-c2ccccn2)nc1 | inactive | inactive | inactive | inactive | inactive | inactive | inactive | inactive | inactive | inactive |
| CC(=O)c1cccc([N+](=O)[O-])c1 | inactive | inactive | inactive | inactive | inactive | inactive | inactive | – | inactive | inactive |
| NCCCN1CCOCC1 | inactive | inactive | inactive | inactive | inactive | inactive | inactive | inactive | inactive | inactive |
| CC(CSC(=O)c1ccccc1)C(=O)N1C[C@@H](Sc2ccccc2)C[C@H]1C(=O)O (stereo partly specified) | inactive | inactive | inactive | inactive | inactive | inactive | inactive | inactive | inactive | inactive |
| CCOC(=O)c1cccnc1 | inactive | inactive | inactive | inactive | inactive | inactive | inactive | – | inactive | inactive |
| C[C@H](CCC(=O)O)[C@H]1CC[C@H]2[C@@H]3CC[C@@H]4C[C@H](O)CC[C@]4(C)[C@H]3C[C@H](O)[C@]12C | inactive | 68.8 µM (active) | inactive | inactive | inactive | inactive | inactive | inactive | inactive | inactive |
| OCCNCc1ccccc1 | inactive | inactive | inactive | inactive | inactive | inactive | inactive | inactive | inactive | inactive |
| NC(N)=NCCC[C@H](N)C(=O)O | inactive | inactive | inactive | inactive | inactive | inactive | inactive | inactive | inactive | inactive |
| N=c1ccn2c(n1)O[C@H]1[C@H](O)[C@@H](CO)O[C@H]12 | 0.531 µM (active) | 531 nM (active) and 545 nM (active) | inactive | inactive | inactive | inactive | inactive | – | inactive | inactive |
| O=C(O)c1ccc(S(=O)(=O)O)cc1C(=O)O | inactive | inactive | inactive | inactive | inactive | inactive | inactive | inactive | inactive | inactive |
